Reference: PubChem BioAssay (Tox21)
Records with an inconclusive call do not appear. The source made the active and inactive calls. Unless noted, calls come from the whole dose curve.

How the values were obtained:
[1] = Nuclear factor erythroid 2-related factor 2/antioxidant responsive element (Nrf2/ARE) small molecule agonists: qHTS cell viability counter screen in human keratinocytes (AID 1919968; active = well fitted curve in the direction sought with a large enough effect in the repeat runs; an effect the other way counts as inactive or inconclusive; note: nearly all actives have a fitted effect of over 55% in size)
Outline: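 Parallel cytotoxicity read: KeratinoSens HaCaT cells, compound treatment 23 h, viability by CellTiter-Fluor fluorescence 1 h post-reagent.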

[2] = Nuclear factor erythroid 2-related factor 2/antioxidant responsive element (Nrf2/ARE) small molecule agonists: luciferase reporter gene qHTS assay in human keratinocytes (AID 1919969); note: nearly all actives have a fitted effect of over 35% in size; note: potency is the fitted concentration of half-maximal effect
[3] = target: Gonadotropin-releasing hormone receptor (Homo sapiens) (UniProt P30968); assay: Human gonadotropin-releasing hormone receptor (GnRHR) small molecule agonists, calcium flux assay in GnRHR-HEK293 cells (AID 1920063); note: nearly all actives have a fitted effect of over 35% in size
Sequence of Gonadotropin-releasing hormone receptor (Homo sapiens) (P30968 whole entry, looked up): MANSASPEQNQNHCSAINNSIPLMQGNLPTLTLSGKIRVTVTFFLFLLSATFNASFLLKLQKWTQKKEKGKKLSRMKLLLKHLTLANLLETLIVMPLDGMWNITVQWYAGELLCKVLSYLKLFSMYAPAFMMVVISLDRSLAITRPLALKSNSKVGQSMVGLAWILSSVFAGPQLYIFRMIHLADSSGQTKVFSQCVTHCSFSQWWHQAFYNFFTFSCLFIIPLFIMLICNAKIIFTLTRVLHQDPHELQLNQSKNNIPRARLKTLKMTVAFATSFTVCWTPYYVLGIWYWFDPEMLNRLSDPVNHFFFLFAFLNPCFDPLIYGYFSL
Outline: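 Calcium flux, agonist mode, human GnRHR stably integrated in HEK293; dye 1 h at 37 C before compound; Ex/Em=480/540 kinetic read, 3 min; 15 concentrations, triplicate.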

[4] = target: KiSS-1 receptor (Homo sapiens) (UniProt Q969F8); assay: Human kisspeptin (KISS1R) small molecule agonists, calcium flux assay in KISS1R-HEK293 cells (AID 1920064; active = well fitted curve in the direction sought with a large enough effect in the repeat runs; an effect the other way counts as inactive or inconclusive)
Sequence of KiSS-1 receptor (Homo sapiens) (Q969F8 whole entry, looked up): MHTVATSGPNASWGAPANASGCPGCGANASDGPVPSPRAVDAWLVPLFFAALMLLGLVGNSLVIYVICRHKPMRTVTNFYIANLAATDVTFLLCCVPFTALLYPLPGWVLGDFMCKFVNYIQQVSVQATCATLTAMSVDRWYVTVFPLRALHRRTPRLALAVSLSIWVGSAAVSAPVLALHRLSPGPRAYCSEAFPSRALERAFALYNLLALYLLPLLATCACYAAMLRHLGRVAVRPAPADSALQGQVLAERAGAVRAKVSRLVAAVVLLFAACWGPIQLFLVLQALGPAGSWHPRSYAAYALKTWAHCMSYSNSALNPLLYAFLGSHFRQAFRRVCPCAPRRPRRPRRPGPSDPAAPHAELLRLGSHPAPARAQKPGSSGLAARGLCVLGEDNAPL
Outline: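 Triplicate 15-concentration series were applied to dye-loaded human KISS1R HEK293 cells, and agonist-evoked calcium fluorescence was captured for 3 min.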

[5] = G protein-coupled receptor (GPCR) small molecule agonists, calcium flux assay: HEK293 wild type cell line counter screen (AID 1920065)
Outline: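 Non-specific calcium responders were flagged by adding DMSO-dissolved compounds to dye-loaded cells and reading 480/540 nm fluorescence each second for 3 min; ATP served as positive control.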

[6] = p53 small molecule agonists, cell-based qHTS assay with human liver microsomes (AID 1963577);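 note: p53 response element beta-lactamase reporter cells with liver microsomes plus NADPH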
Outline: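 Reporter activation was measured by LiveBLAzer fluorescence intensity in p53RE-bla cells, which had been exposed to compounds for 16 h at 37 C alongside 0.5 mg/mL human liver microsomes and 0.5 mg/mL NADPH (final concentrations).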

[7] = p53 small molecule agonists, cell-based qHTS assay with rat liver microsomes (AID 1963578)
Outline: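 Compound in DMSO added to p53RE-bla cells 5 h post-plating; rat microsomes/NADPH 0.5 mg/mL final; 16 h, 37 C; LiveBLAzer 2 h RT.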

[8] = p53 small molecule agonists, cell-based qHTS assay with human liver microsomes: qHTS cell viability counter screen (AID 1963579); note: nearly all actives have a fitted effect of over 45% in size
Outline: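 HLM-supplemented (0.5 mg/mL final) and NADPH-supplemented (0.5 mg/mL final) p53RE-bla cultures, 4,000 cells per well, were dosed with compounds in DMSO for 16 h at 37 C; luminescent ATP detection (CellTiter-Glo, 30 min, room temperature) quantified surviving cells.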

[9] = p53 small molecule agonists, cell-based qHTS assay with rat liver microsomes: qHTS cell viability counter screen (AID 1963580); note: nearly all actives have a fitted effect of over 45% in size
Outline: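 Cytotoxicity counter screen: intracellular ATP read by CellTiter-Glo luminescence in the p53 reporter wells. HCT-116 p53RE-bla cells were treated for 16 h at 37 C alongside rat liver microsomes and NADPH, each 0.5 mg/mL final.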

[10] = p53 small molecule agonists, cell-based qHTS assay: qHTS cell viability counter screen (AID 1963581); note: nearly all actives have a fitted effect of over 45% in size
Outline: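 Multiplexed with the reporter read, a CellTiter-Glo step (30 min, room temperature) gauges ATP-based viability of HCT-116 p53RE-bla cells after 16 h compound incubation at 37 C.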

[11] = p53 small molecule agonists, cell-based qHTS assay (AID 1963582; active = well fitted activation curve with a large enough effect in the signal ratio in the repeat runs, not every such curve was filed as active; the % refers to the signal ratio)
Outline: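 Beta-lactamase reporter cells (p53RE-bla) treated with compounds for 16 h at 37 C; FRET substrate, 2 h, room temperature; fluorescence intensity.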

[12] = target: 5-hydroxytryptamine receptor 2A (Homo sapiens) (UniProt P28223); assay: 5-hydroxytryptamine receptor 2A (HTR2A) small molecule antagonists, cell-based qHTS assay (AID 1963586); note: nearly all actives have a fitted effect of over 45% in size
Sequence of 5-hydroxytryptamine receptor 2A (Homo sapiens) (P28223 whole entry, looked up): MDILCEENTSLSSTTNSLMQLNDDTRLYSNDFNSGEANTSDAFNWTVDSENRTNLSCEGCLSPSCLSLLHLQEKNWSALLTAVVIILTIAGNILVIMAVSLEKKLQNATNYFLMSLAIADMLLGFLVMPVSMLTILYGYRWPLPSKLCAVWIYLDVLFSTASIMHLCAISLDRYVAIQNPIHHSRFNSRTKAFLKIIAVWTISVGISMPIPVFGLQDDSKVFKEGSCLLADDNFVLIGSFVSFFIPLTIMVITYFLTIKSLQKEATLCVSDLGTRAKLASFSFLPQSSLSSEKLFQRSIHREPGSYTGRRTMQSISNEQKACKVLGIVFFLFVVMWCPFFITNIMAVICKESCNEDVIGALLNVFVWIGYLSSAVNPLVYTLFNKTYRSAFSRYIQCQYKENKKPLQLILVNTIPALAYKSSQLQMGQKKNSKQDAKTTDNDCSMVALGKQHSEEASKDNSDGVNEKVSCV
Outline: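 CHO cells stably expressing human HTR2A were plated for 18 h at 37 C, then loaded with calcium dye for 1 h. Compounds were preincubated 5 min at room temperature before DOI (4 nM solution) was added. Kinetic fluorescence was read for 3 min.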

[13] = target: 5-hydroxytryptamine receptor 2A (Homo sapiens) (UniProt P28223); assay: 5-hydroxytryptamine receptor 2A (HTR2A) small molecule agonists, cell-based qHTS assay (AID 1963587); note: nearly all actives have a fitted effect of over 30% in size
Outline: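 Kinetic calcium-flux fluorescence (2 min, 1 sec intervals) after compound addition in agonist mode. HTR2A-CHO cells were cultured 18 h, then dye-loaded 1 h at 37 C.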

[14] = cAMP Responsive Elements (CRE) small molecule antagonists, cell-based qHTS assay (AID 1963591; active = well fitted inhibition curve with a large enough effect in the signal ratio in the repeat runs, not every such curve was filed as active; the % refers to the signal ratio)
Outline: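 Fluorescence intensity from cleaved LiveBLAzer B/G substrate (2 h, room temperature) quantified CRE-bla activity in HEK 293T cells exposed 3 h to compound with 0.25 uM final NKH477.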

[15] = target: Beta-2 adrenergic receptor (Homo sapiens) (UniProt P07550); assay: Adrenergic beta2 receptor (ADRB2) small molecule antagonists, cell-based qHTS assay (AID 1963592); note: series mostly up to about 92 µM; nearly all actives have a fitted effect of over 50% in size
Sequence of Beta-2 adrenergic receptor (Homo sapiens) (P07550 whole entry, looked up): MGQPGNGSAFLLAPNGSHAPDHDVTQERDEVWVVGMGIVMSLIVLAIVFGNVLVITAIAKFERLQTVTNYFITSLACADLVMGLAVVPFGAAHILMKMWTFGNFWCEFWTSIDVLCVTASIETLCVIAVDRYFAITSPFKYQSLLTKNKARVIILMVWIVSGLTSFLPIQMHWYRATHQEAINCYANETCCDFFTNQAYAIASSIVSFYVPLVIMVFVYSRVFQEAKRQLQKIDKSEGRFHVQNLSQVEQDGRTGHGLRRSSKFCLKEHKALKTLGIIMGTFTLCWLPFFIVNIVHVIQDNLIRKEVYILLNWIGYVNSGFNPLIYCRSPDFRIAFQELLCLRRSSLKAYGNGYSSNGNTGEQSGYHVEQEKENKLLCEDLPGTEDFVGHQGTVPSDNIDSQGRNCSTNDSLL
Outline: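 Assay format: CHO-ADRB2 cells, 18-20hr seeding at 37C/5% CO2, then compound plus 1nM isoproterenol agonist mix for 0.5hr RT. Homogeneous time-resolved fluorescence cAMP detection after 1hr, expressed as 665/615 nm ratio.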

[16] = target: D(2) dopamine receptor (Homo sapiens) (UniProt P14416); assay: Dopamine D2 receptor (DRD2) small molecule agonists, cell-based qHTS assay (AID 1963594); note: nearly all actives have a fitted effect of over 35% in size
Sequence of D(2) dopamine receptor (Homo sapiens) (P14416 whole entry, looked up): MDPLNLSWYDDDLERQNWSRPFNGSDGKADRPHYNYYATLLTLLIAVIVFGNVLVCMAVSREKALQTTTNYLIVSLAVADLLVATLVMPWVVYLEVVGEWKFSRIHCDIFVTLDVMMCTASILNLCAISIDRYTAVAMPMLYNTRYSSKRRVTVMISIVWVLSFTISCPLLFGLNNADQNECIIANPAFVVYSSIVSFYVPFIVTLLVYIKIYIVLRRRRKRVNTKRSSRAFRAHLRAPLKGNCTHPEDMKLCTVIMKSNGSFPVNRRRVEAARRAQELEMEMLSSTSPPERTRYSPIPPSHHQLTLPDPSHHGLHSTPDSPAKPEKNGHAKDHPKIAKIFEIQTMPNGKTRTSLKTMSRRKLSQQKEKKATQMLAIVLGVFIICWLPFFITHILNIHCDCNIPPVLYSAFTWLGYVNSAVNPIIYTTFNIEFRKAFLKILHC
Outline: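 cAMP accumulation in DRD2-HEK293 cells measured by HTRF after 1 h detection; compounds added 10 min before NKH477 (200nM […]) forskolin-analogue stimulation, 30 min at room temperature, with Ro20-1724 present at 0.1 mM final.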

[17] = target: D(2) dopamine receptor (Homo sapiens) (UniProt P14416); assay: Dopamine D2 receptor (DRD2) small molecule antagonists, cell-based qHTS assay (AID 1963595; active = well fitted inhibition curve with a large enough effect in the signal ratio in the repeat runs, with a control signal flat; the % refers to the signal ratio)
Outline: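 Antagonism was scored as restored cAMP in HEK293-DRD2 cells. These cells were stimulated with 200 nM NKH477 and 12 nM quinpirole for 30 min at room temperature, in the presence of 0.1 mM Ro20-1724.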

[18] = target: Muscarinic acetylcholine receptor M1 (Homo sapiens) (UniProt P11229); assay: Cholinergic receptor muscarinic 1 (CHRM1) small molecule antagonists, cell-based qHTS assay (AID 1963588); note: nearly all actives have a fitted effect of over 40% in size; note: potency is the fitted concentration of half-maximal effect
Sequence of Muscarinic acetylcholine receptor M1 (Homo sapiens) (P11229 whole entry, looked up): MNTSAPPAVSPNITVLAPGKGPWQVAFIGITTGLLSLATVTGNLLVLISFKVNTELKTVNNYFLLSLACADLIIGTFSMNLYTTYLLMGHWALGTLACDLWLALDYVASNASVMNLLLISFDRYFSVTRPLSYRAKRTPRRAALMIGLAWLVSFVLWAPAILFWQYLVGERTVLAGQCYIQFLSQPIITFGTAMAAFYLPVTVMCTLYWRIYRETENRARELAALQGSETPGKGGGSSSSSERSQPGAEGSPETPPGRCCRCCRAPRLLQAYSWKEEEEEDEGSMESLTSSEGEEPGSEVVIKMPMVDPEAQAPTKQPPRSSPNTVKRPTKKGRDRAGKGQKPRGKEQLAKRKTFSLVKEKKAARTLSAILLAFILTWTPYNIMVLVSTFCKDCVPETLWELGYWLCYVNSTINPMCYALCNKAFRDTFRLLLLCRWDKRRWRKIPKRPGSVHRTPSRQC
Outline: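 Compounds were tested at 15 concentrations in three independent runs. Dye-loaded CHRM1-CHO cells were exposed 5 min at room temperature before stimulation by acetylcholine added at 50nM. Intracellular calcium was read kinetically on FDSS for 3 min.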

[19] = target: Muscarinic acetylcholine receptor M1 (Homo sapiens) (UniProt P11229); assay: Cholinergic receptor muscarinic 1 (CHRM1) small molecule agonists, cell-based qHTS assay (AID 1963589); note: nearly all actives have a fitted effect of over 35% in size
Outline: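 qHTS, 15-point titration, 3 independent runs: compounds pin-transferred onto dye-loaded CHRM1-CHO cells (human M1), calcium fluorescence followed every second to detect agonism.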

[20] = cAMP Responsive Elements (CRE) small molecule agonists, cell-based qHTS assay (AID 1963590)
Outline: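 Quantitative HTS for CRE agonists: HEK 293T CRE-bla cells, overnight plating, 3 h compound incubation at 37 C/5% CO2, then 2 h room-temperature LiveBLAzer B/G FRET substrate loading.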

Measured: Potency

CCCCc1ccc(O)cc1
not listed: [18] | [19] | [20]
inactive: all other assays above

Oc1cccc(Cl)c1Cl
not listed: [13] | [14] | [16]
inactive: all other assays above

O=C1OC(CCN2CCCCC2)OC1(c1ccccc1)c1ccccc1 (stereo unspecified)
active: [2] 29.8 µM | [18] 2.31 µM
not listed: [12] | [14] | [15] | [19]
inactive: all other assays above

O=C(NC(=O)c1c(F)cccc1F)Nc1cc(Cl)c(F)c(Cl)c1F
not listed: [13] | [14]
inactive: all other assays above

CC(Cc1ccc(C(C)(C)C)cc1)CN1C[C@@H](C)O[C@@H](C)C1 (stereo partly specified)
active: [2] 61.1 µM | [18] 37.5 µM
not listed: [12] | [16] | [17]
inactive: all other assays above

N#Cc1ccc(N(CC(N)=O)CC(F)(F)F)cc1C(F)(F)F
not listed: [16] | [19]
inactive: all other assays above

CCCCS(=O)(=O)Cl
not listed: [19] | [20]
inactive: all other assays above
